Compound activity from PubChem.
SARS PLP yeast: qHTS of Yeast-based Assay for SARS-CoV PLP. S. cerevisiae expressing SARS-CoV PLpro, growth rescue. Potency, µM (series often up to 32.9 µM), most hits filed as activators. 0.19% of 330,000 active. AID 485353, 2010; calls by dose curve; further: nearly all actives have a fitted effect of over 55% in size
Pf growth 96h: Primary qHTS for delayed death inhibitors of the malarial parasite plastid, 96 hour incubation; Potency, µM (highest dose often 28.7 µM), actives largely listed as inhibitors; P. falciparum luciferase reporter growth, 96 h; 6.9% of 320,000 active
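P. falciparum expressing integrated firefly luciferase grown in erythrocytes (2% hematocrit, 0.05% parasitemia final) with compounds for 96 hours at 37 C, 5% CO2. Growth inhibition read as loss of luminescence after adding luciferase detection reagent.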
Sm TGR inh: qHTS Assay for the Inhibitors of Schistosoma Mansoni Peroxiredoxins; purified TGR, DTNB reduction, TNB absorbance 405 nm; Schistosoma mansoni thioredoxin glutathione reductase (TGR), Q962Y6; AID 485364, 2010; 3% of 360,000 active; Potency, µM (titrated, usually from 114 µM), usual class: inhibitors; further: nearly all actives have a fitted effect of over 60% in size
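TGR 20 nM + NADPH 100 uM (dispensed conc.), cpd preinc 15 min RT; start with NADPH (500 uM addition) then DTNB (15 mM addition). Kinetic TNB absorbance, 405 nm filter. Four-parameter Hill fit across titration.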
Pf growth 48h: Primary qHTS for delayed death inhibitors of the malarial parasite plastid, 48 hour incubation; P. falciparum luciferase growth in erythrocytes, 48 h; Potency, µM (doses to about 28.7 µM), most hits filed as inhibitors; 5.9% of 310,000 active; AID 504832, 2011
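Here the parasites carry a stable luciferase gene and grow inside erythrocytes in Albumax-based RPMI medium with compound for one erythrocytic cycle. Activity is scored as loss of luminescent signal.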
Numbers stand for hits; 0 = inactive; ? = inconclusive; - = no result shown; [ ] = dose if it differs, or a comment. In the library only some 12% were active in any assay of this set; here they are far more common. Unless noted, the call rests on the fitted dose curve; in most records, active means well fitted curve in the direction sought with a large enough effect; inconclusive means small, poorly fitted or top-dose-only effect, or another doubt; inactive means no such curve, though single readings can be large; an effect the other way counts as inactive or inconclusive.

SMILES | SARS PLP yeast | Pf growth 96h | Sm TGR inh | Pf growth 48h
COCCN(C(=O)c1ccc(OCC(C)C)cc1)c1c(N)n(Cc2ccccc2)c(=O)[nH]c1=O | 0 | 0 | 0 | 0
COc1ccc(Cn2c(SCC(=O)NCc3ccco3)nc3ccsc3c2=O)cc1 | 0 | 0 | ? | 13µM
COc1cc(N)c(Cl)cc1C(=O)N[C@H]1CCN(CCCOc2ccc(F)cc2)C[C@H]1OC | - | 4.65µM | 0 | 2.62µM
CN(Cc1cn(-c2ccccc2)nc1-c1ccc2c(c1)OCO2)Cc1nccn1C | 0 | 0 | 0 | 12µM
C=CCSc1nnc(-c2nnc(SCC=C)n2CC)n1CC | 0 | 11.7µM | 0 | 10.4µM
CS(=O)(=O)c1ccc(C(=O)OCc2nnc(-c3ccccc3)o2)cc1[N+](=O)[O-] | 0 | 0 | 1.4µM | 0
COc1ccccc1NC(=O)CN1C(=O)C(C)(C)c2ccccc21 | - | - | 0 | -
Cc1ccc(S(=O)(=O)N(Cc2ccccc2)c2ccccc2C(=O)Nc2ccccc2C(=O)NCc2ccco2)cc1 | 0 | ? | 0 | 10µM
COc1ccc(C(C(=O)NC2CCCC2)N(Cc2cccnc2)C(=O)c2snc(C(N)=O)c2N)cc1OC (stereo unspecified) | 0 | ? | 0 | 0
CCOC(=O)c1cccc(NC(=O)CCc2nc(-c3ccc(C)cc3)no2)c1 | 0 | 1µM | 0 | 12µM
CC(C)Cn1c(N)c(C(=O)COC(=O)c2ccc3ccccc3n2)c(=O)n(C)c1=O | 0 | 4.1µM | 0 | 0
CCN(CC)S(=O)(=O)c1cccc(C(=O)NC(Cc2c[nH]c3ccccc23)c2nnc3n2CCCCC3)c1 (stereo unspecified) | 0 | 10µM | 0 | ?
COc1cc(NC(=O)c2ccc(N)nc2)cc(C(=O)Nc2cccc(C(F)(F)F)c2)c1 | 0 | 0.738µM | 0 | 0.738µM
CC1Sc2ccc(S(=O)(=O)N3CCC(C(=O)Nc4ccc(Cl)cc4)CC3)cc2NC1=O (stereo unspecified) | 0 | 13µM | 0 | ?
CC(Oc1ccc(F)cc1)C(=O)Nc1nc(-c2ccc(F)cc2)ns1 (stereo unspecified) | - | - | 0 | -
Cc1cc(=O)[nH]c2c(C)c(N)ccc12 | 0 | ? | 0 | 0
O=C(CSc1nc2ccsc2c(=O)n1Cc1ccc(C(=O)O)cc1)NCc1ccco1 | 0 | 0 | ? | 0
CC(C)c1ccc(/C=C/C(=O)Nc2nc3ccc([N+](=O)[O-])cc3s2)cc1 | 0 | 2.33µM | 0 | ?
COc1ccc(S(=O)(=O)N2CCCCCC2)cc1C(=O)NCc1ccccc1Cl | 0 | 8.3µM | 0 | 5.9µM
CCOc1cccc(C(=O)N2CCCCC2c2cccnc2)c1 (stereo unspecified) | 0 | 0 | 0 | 9.28µM
CC1=CC(C)C2COC(c3ccc[n+](C)c3)C1C2C (stereo unspecified) | 0 | ? | 0 | 15µM
Cc1cccc(NC(=O)c2cc(S(=O)(=O)N3CCCCC3)ccc2Cl)n1 | 0 | ? | 0 | 9.28µM
COc1ccccc1NC(=O)C1=C(C)Nc2nc(SC)nn2C1c1ccccc1Cl (stereo unspecified) | - | - | 0 | -
COc1ccc(N2CCN(C(c3ccccc3)c3nnnn3Cc3ccc(F)cc3)CC2)cc1 (stereo unspecified) | 0 | - | 0 | 9.28µM
O=C1c2ccccc2C(=Nc2ccccc2)C1c1cccc(Br)c1 (stereo unspecified) | 0 | 4.15µM | 0 | ?
SMILES | SARS PLP yeast | Pf growth 96h | Sm TGR inh | Pf growth 48h
CCC1CCCCN1CCCNC(=O)c1ccc2c(c1)NC(=O)CN2C (stereo unspecified) | 0 | 0 | 0 | 0
Cc1ccc2c(Cl)cc(Cl)c(OCC(=O)NC(C)(C)C)c2n1 | 0 | ? | 0 | 12µM
O=S(=O)(c1cnc(Cl)c(Br)c1)N1CCc2ccccc21 | 0 | ? | 18µM | ?
CC(NC(=O)c1ccco1)C1COc2ccccc2O1 (stereo unspecified) | 0 | 10µM | ? | -
Cc1ccc(N2C(=O)CSC23C(=O)N(CC(=O)NCc2ccccc2)c2ccccc23)cc1 (stereo unspecified) | - | - | 0 | -
Cc1c(CC(=O)N2C[C@H]3C[C@@H](C2)c2cccc(=O)n2C3)c(=O)oc2cc3occ(C(C)(C)C)c3cc12 | 0 | 8.3µM | 0 | 0
CC(C)NS(=O)(=O)c1ccc(NC(=S)NC(=O)c2ccc(-c3ccccc3)cc2)cc1 | 0 | 2.62µM | 0 | 6.57µM
COc1ncnc2c1oc1nc(CC(C)C)c3c(c12)CC(C)(C)OC3 | 0 | ? | 0 | 2.08µM
Cc1ccc(-n2ncc3c(SCC(N)=O)ncnc32)cc1C | 0 | ? | 0 | 0
Cc1ccc(/C=N/NC(=O)CNC(=O)c2ccc(S(=O)(=O)N3CCCC3)cc2)o1 | 0 | 0[5.75 µM] | 0 | 0[5.75 µM]
CC1=NN(c2ccccc2)C(=O)C1C=Nc1ccccc1O (stereo unspecified) | 0 | ? | 0 | 5.2µM
Cc1ccc(C)c(CN2C(=O)c3ccccc3S(=O)(=O)c3ccc(C(=O)NCCC4=CCCCC4)cc32)c1 | - | - | 0 | -
CCCCN(CC(O)COc1cccc(C)c1)CC(O)COc1cccc(C)c1 (stereo unspecified) | 0 | 1.9µM | 0 | ?
O=C(NCc1cccnc1)Nc1cccc(NC(=O)NCc2cccnc2)c1 | 0 | - | 0 | 0
COc1cc(NC(=O)c2nccnc2N)cc(C(=O)Nc2cccc(C(F)(F)F)c2)c1 | 0 | ? | 0 | ?
COc1ccc(S(=O)(=O)NCc2ccc3c(c2)OCO3)cc1OC | 0 | 1.2µM | 0 | 0
CCOCCc1nn2c(=O)cc(COC(=O)CNC(=O)c3cccc(C)c3)nc2s1 | - | - | 0 | -
Cc1c(Cl)cccc1NC(=O)CCn1c(=O)c2cccn2c2ccccc21 | - | - | 0 | -
Cc1ccc(CN2CCN(C)CC2)c(C)c1 | 0 | 2.9µM | 0 | 0
CCc1ccc2c(c1)C(c1ccc([N+](=O)[O-])cc1)=NNC(c1ccc(Br)cc1)=N2 | 0 | 0 | 0 | 9.28µM
Cc1ccc2c(c1)c1c(c(=O)n(-c3ccccc3C)c(=O)n1CC(=O)NCC1CCCO1)n2C (stereo unspecified) | 0 | 9.28µM | 0 | ?
CCn1cc(Br)c(C(=O)N2CCN(c3ccccc3)CC2)n1 | - | 0 | 0 | 0
CNc1nc(NN)nc(Nc2ccccc2)n1 | 0 | ? | 0 | 0
COc1cccc2oc(-c3ccco3)cc(=O)c12 | 0 | 0 | 7.94µM | ?
COc1ccc(S(=O)(=O)N2CCCCCC2)cc1C(=O)Nc1cc(C)ccn1 | 0 | 10.4µM | 0 | 9.28µM
SMILES | SARS PLP yeast | Pf growth 96h | Sm TGR inh | Pf growth 48h
COc1ccc(-c2cc(C(=O)Nc3cc(OC)cc(C(=O)Nc4cccc(C(F)(F)F)c4)c3)[nH]n2)cc1 | 0 | 1.31µM | 0 | 1.85µM
COc1ccc(/C=C(/C(=O)Nc2ccccc2C(=O)NC(C)C)c2ccccc2)cc1 | 0 | ? | 0 | ?
O=C(NNc1c2ccccc2nc2ccccc12)c1ccc(O)cc1O | 0 | ? | 0 | ?
CCc1ccc(NC(=O)CC2C(=O)N(c3ccc(Cl)cc3)C(=O)N2Cc2ccco2)cc1 (stereo unspecified) | - | - | 0 | -
O=C(COC(=O)Cc1ccccc1[N+](=O)[O-])NNC(=O)c1ccc([N+](=O)[O-])cc1 | 0 | 0 | 0 | 0
CCN(c1ccccc1)c1ncnc2c1cnn2-c1ccc(C)cc1C | - | - | 0 | -
COc1ccc(N=C2S/C(=C\c3ccc(OCC(=O)O)cc3)C(=O)N2CCc2c[nH]c3ccccc23)cc1 | 0 | ? | - | ?
O=C(NC1CCCCC1)c1ccc2c(c1)N(Cc1ccc(Cl)cc1)C(=O)c1ccccc1S2(=O)=O | - | - | 0 | -
COc1ccc(C(=O)N2CCNC(=O)C2CC(=O)Nc2ccc(C)c(C)c2)cc1 (stereo unspecified) | 0 | 9.3µM | 0 | 0
